# Results as given in ChEMBL document CHEMBL3988442, “University of Dundee, Small-Polar-MMV Screening Library” (2021).
# Tests used:
# [1] = target: T1, Aspartate--tRNA(Asp/Asn) ligase (Mycobacterium tuberculosis (strain ATCC 25618 / H37Rv)) (UniProt P9WFW3); experiment: Assay for Asp RNA synthetase-1 from Mycobacterium tuberculosis; format: functional; parameters: scale not given: direction of the effect not stated beside the values; conditions: 30 µM; note: in the data most compounds retested in dose-response had high values
# T1 sequence (whole entry): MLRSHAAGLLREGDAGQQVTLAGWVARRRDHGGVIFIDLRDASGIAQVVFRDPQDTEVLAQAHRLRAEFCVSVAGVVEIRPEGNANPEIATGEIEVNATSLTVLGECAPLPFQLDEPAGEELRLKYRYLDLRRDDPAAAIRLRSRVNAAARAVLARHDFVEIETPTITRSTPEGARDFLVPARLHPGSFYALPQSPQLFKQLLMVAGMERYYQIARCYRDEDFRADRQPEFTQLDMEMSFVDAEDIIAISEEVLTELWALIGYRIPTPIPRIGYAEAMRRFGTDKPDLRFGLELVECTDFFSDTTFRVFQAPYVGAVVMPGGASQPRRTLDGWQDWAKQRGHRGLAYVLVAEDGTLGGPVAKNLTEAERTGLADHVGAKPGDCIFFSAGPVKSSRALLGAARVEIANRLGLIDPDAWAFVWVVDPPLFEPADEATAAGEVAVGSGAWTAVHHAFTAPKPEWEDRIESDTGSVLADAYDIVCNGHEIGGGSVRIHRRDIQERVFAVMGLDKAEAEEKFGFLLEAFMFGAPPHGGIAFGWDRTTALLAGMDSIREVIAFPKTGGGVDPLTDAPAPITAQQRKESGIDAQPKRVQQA
# [2] = target: Shiga toxin 2 (Escherichia coli O157:H7) (UniProt P09385+P09386); experiment: E. coli 0.157:H7 Shiga Toxin SOP - stx2 screening assay; format: functional; parameters: scale not given: direction of the effect not stated beside the values; conditions: 30 µM
Compound,Percent Effect [1] [%],Percent Effect [2] [%]
CC(Cn1cccn1)NC(=O)Nc1nccs1 (stereo not given),-0.364,2.8
Cc1cccc(CN2CCC3(CCCN(C(=O)NC4CC4)C3)C2=O)n1 (stereo not given),6.63,-5.22
CC1(C)OCC(CNC(=O)c2cnn(-c3ccc(Cl)cc3)c2N)O1 (stereo not given),2.4,47.4
CCn1ncc2c1C(COCC1CC1)CN(S(=O)(=O)N(C)C)C2 (stereo not given),-1.37,-9.58
O=C(N1CCCO1)[C@@]12CCO[C@@H]1CCN(C1CCCCC1)C2,-5.76,-31.5
O=C(C1=CCCC1)N1CCO[C@H]2[C@@H](OCC3CC3)CC[C@@H]21,2.53,-28.7
Cn1cc(CN2CC[C@@H]3[C@@H](CCC(=O)N3CCc3c[nH]cn3)C2)cn1,-1.44,-37.6
CC(C)n1ccnc1CN1CCCN(C(=O)c2cc(Cl)c[nH]2)CC1,3.35,-53.1
COc1ncc(CN2CC[C@@](C)(O)[C@H](Oc3cccc(F)c3)C2)cn1,6.63,13
CCCOc1ccc(NC(=O)NCCC(=O)N(C)C)cc1Cl,1.09,-67.2
Cc1ccc(CN2C[C@@H]3COC[C@H](NS(C)(=O)=O)[C@@H]3C2)o1,3.2,-0.0539
COc1ccc(-c2nnc(SCC(=O)NCC(C)C)[nH]2)c(OC)c1,6.14,6.1
Fc1cccnc1OC[C@@]12CCO[C@@H]1CCN(CC1CCOCC1)C2,0.353,1.39
O=c1cc(Cn2cncn2)nc2n1CCCN(CC1CC1)C2,-4.96,-0.568
c1cncc(-c2ccc3c(c2)C2(CC3)CCN(c3nncs3)CC2)c1,1.44,-7.47
O=c1ccc(-c2cccs2)nn1CN1CCCCCC1,-1.83,-4.33
COCCN1CCN(Cc2noc(C3CC3)n2)CC1C (stereo not given),-6.85,-12.1
CC(C)C(C(=O)N1CCC(Nc2cccnn2)CC1)n1cncn1 (stereo not given),0.434,12.4
CC(C(=O)N1CCN(c2ccccc2Cl)CC1)n1cncn1 (stereo not given),-1.38,-19.8
CN(C)CC1(O)CCN(S(=O)(=O)c2ccc(F)cc2)C1 (stereo not given),-0.491,12.7
CC(=O)NCCNC(=O)N(C)Cc1ccc2c(c1)OCCO2,-4.52,15.2
COc1ccc(C2CCCN2C(=O)NCCNc2ncccn2)cc1 (stereo not given),10.2,-17.2
CC(C)C(=O)N1CCC(c2nc(O)cc(-c3ccncc3)n2)CC1,-2.46,3.51
O=C(NCCOc1ccc2c(c1)CCC2)N1CCS(=O)(=O)CC1,-1.48,-52.5
CC(C)NC(=O)[C@@H]1CCO[C@@H]2CCN(c3ncccn3)C[C@H]21,4.69,-19.4

Compound,Percent Effect [1] [%],Percent Effect [2] [%]
Cc1cc(N2CCN(CC(=O)N(C)C)CC2)nc(-c2ccncc2)n1,-3.92,-5.53
COc1ccccc1CNC(=O)C1=NN(c2ccc(C)cc2)C(=O)CN1,17.6,11
Cc1cnc(CN2CCOC(Cn3nc(C)nc3C)C2)cn1 (stereo not given),-1.8,-9.64
Cc1cccn2cc(CC(=O)N3CCCC(n4cncn4)C3)nc12 (stereo not given),1.06,-13.1
COCc1ncc(CN2CCC(Oc3ccccc3OC)CC2)cn1,0.276,-1.31
Cc1cnn(CC2CN(CCS(=O)(=O)c3ccccc3)CCO2)c1 (stereo not given),-0.24,0.99
CCCN1C(=O)CC(N2CCN(c3ccc(F)cc3)CC2)C1=O (stereo not given),5.99,-15.7
O=C(CN1CCCCC1C1OCCO1)Nc1ccc(F)c(F)c1 (stereo not given),3.65,3.89
Cc1cnn(C2CN(CC(=O)NCCc3ccccc3)C2)c1,-1.74,32.1
Cc1ncsc1C(=O)N(C)Cc1cccc(Cl)c1,-1.26,17.9
Cc1noc(C)c1CN(C)C(=O)NC1CCN(C2CC2)CC1,-2.46,-7.45
O=C(CN1CCCC1Cn1cncn1)NCCc1c(F)cccc1F (stereo not given),1.46,-12.5
COCC(=O)NCc1cc(=O)n2c(n1)CN(CC1CCOC1)CCC2 (stereo not given),-4.6,-5.14
O=C(c1ccc(O)cc1)N1CCN(C(=O)c2ccc3c(c2)COC3)CC1,-1.8,-20
Cc1cc(CN2CCC(c3ccnn3CCO)CC2)no1,-1.46,-16.1
O=C1COC2(CCN(C(=O)c3ccco3)CC2)CN1Cc1cccnc1,-2.62,-14.9
Cn1nc(CNC(=O)c2nc3ccccc3s2)c2c1CCOC2,-0.335,1.68
Cc1ccc(=O)n(CC2(O)CCN(Cc3cc(C)c(O)c(C)c3)CC2)n1,-3.32,-78.5
COc1ccc(CN(C)Cc2nc3c(cnn3C)c(=O)[nH]2)cc1OC,-3.27,-8.89
O=C(Nc1ccc(F)cc1F)Nc1c[nH]c(=O)[nH]c1=O,1.82,-4.74
Cc1cccc(-c2noc(CN3CCCC3Cn3cccn3)n2)c1 (stereo not given),-8.22,28.6
Cc1nn(C)c(C)c1C1CCCN1CCCc1nc2ccccc2o1 (stereo not given),3.71,7.57
O=C1CC(c2ccccc2)c2c(n3ccsc3nc2=O)N1 (stereo not given),-1.74,-13.6
COCc1cncc2c1CCN(C(=O)c1ccc(C)o1)C2,8.15,-6.15
CCn1cnnc1CNC(=O)N(C)Cc1ccc2c(c1)OCCO2,14.5,13.4

Compound,Percent Effect [1] [%],Percent Effect [2] [%]
CC(C)CN1CCC(C(=O)Nc2cc(C(F)(F)F)c[nH]c2=O)CC1,-2.61,-33.9
CCc1cccc(N2CCC(NC(=O)c3ccc(=O)[nH]n3)CC2)c1,3.83,-1.12
Cc1ccc(NC2CCN(C(=O)Cc3cccc(F)c3)CC2)nn1,14.3,11.3
O=C(NC1CC1)[C@@H]1CCO[C@@H]2CCN(Cc3ccsc3)C[C@H]21,0.474,-0.513
CC(=O)c1ccc(OCC(=O)NC(C)CCc2ccco2)cc1 (stereo not given),4.56,-18.5
Cc1cccc(-n2ncc(C(=O)N3CCn4c(C)nnc4C3)c2C)c1,3.68,32.6
CNC(=O)[C@H]1C[C@H]2OCC[C@H]2N(Cc2ccc(C)o2)C1,-1.06,-4.41
CC(C)Oc1cccc(C(=O)C2CCCN(C(=O)c3ncn[nH]3)C2)c1 (stereo not given),0.948,-0.343
COc1c(CNCCNC(=O)c2ccc(C)cc2)c(C)nn1C,-4.08,-32.3
Cc1nc2ccccn2c1CN(Cc1cccnc1)CC1CCCO1 (stereo not given),8.51,-8.1
CC(=O)N1CCCN(C(=O)NCCc2ccc(Cl)s2)CC1,-3.04,-19.8
CCc1nc(CN2CCCN(C(=O)c3c(C)noc3C)CC2)cs1,1.9,-25.2
Cc1csc(N2CCN(C(=O)CCn3cncn3)CC2)n1,-4.23,-2.86
CC(C)Oc1ccc(CNC(=O)CC(F)(F)F)cc1F,-4.64,33.4
Cc1ccoc1C(=O)N1CCO[C@H]2[C@H](OCCN(C)C)CC[C@@H]21,-1.25,-12.2
CCc1ccc(CN2C[C@@H]3OCCN(c4ccnc(N(C)C)n4)[C@@H]3C2)o1,-6.22,-25.6
CC(=O)N1CCN([C@@H]2CC[C@@H](NC(=O)c3cncc(C)c3)[C@H]2O)CC1,-1.5,-14
Cn1cc(-c2cnc(N3CCOCC3)nc2)cc1C(=O)N1CCOCC1,-3.52,-3.46
O=C(O)C1CCCCN1C(=O)c1cccc(C(F)(F)F)c1 (stereo not given),-1.94,33.5
CC(C)CN1CCC2(CCN(Cc3ccsc3)CC2)C1=O,-5.3,-18.6
CCOc1ccccc1-c1noc(CN(C)Cc2cnn(C)c2)n1,2.13,-14
Cc1nccn1C1CCCN(C(=O)C2=NN(C)C(=O)CC2)C1 (stereo not given),-1.52,19
CC(NC(=O)NCCCN1CCCCCC1)c1nncn1C (stereo not given),2.07,-17.6
Cc1cc(C[S+]([O-])CC(=O)NCc2cccs2)no1 (stereo not given),-0.395,9.34
CN(C)c1cc(C(=O)N2CCN(c3cnccn3)CC2)ccn1,-1.5,3.8

Compound,Percent Effect [1] [%],Percent Effect [2] [%]
COc1cc(N2C[C@@H]3COC[C@]3(COCc3cccc(C)n3)C2)ncn1,-0.107,-2.46
CCn1cnnc1CNC(=O)N1CCN(c2cccc(OC)c2)CC1,0.152,-10.2
O=C1NC2(CCN(Cc3nccs3)CC2)CC1c1ccncc1 (stereo not given),0.717,2.04
Cc1ncsc1C(=O)NCCSCCCO,-4.34,-35.1
Cc1ccc(NC(=O)CNc2cccc3c2CCCC3)c(Br)c1,-0.719,7.99
O=C(NCC(O)c1ccccc1Cl)c1cccc(-n2cnnn2)c1 (stereo not given),7.85,2.65
NC(=O)Nc1cccc(Oc2ccccn2)c1,-2.58,-11.9
CC(=O)N1CCN(C)CC(COCc2ccccc2)C1 (stereo not given),-1.62,-22.4
O=C(c1cscn1)N1CCC2(CCN(Cc3cccs3)CC2)C1,-4.17,-7.4
COCC1c2c(cnn2CC2CC2)CCN1Cc1ccc(OC)cc1 (stereo not given),0.786,4.64
COC(=O)C(NC(=O)COC1CCCC1)c1cc(F)ccc1F (stereo not given),-3.52,-22.4
O=C(c1ccc(C2CCCO2)s1)N1Cc2ccccc2C1 (stereo not given),0.948,-61.8
Cc1ccccc1N1CC2(CCN(S(=O)(=O)c3cccs3)C2)CC1=O (stereo not given),0.41,-0.82
Cc1cc(C)n(C2CCCN(C(=O)c3cnc4onc(C)c4c3)C2)n1 (stereo not given),-0.75,15.8
Cc1cc(C(=O)N[C@@H]2CCNC[C@H]2O)ccc1Cl,2.13,14.6
CN(Cc1ccc2c(c1)OCCO2)C(=O)Cn1ccccc1=O,-7.28,-21.6
CCN(CC)S(=O)(=O)N1CCCC(c2ccc(C(=O)O)cc2)C1 (stereo not given),-0.279,-2.52
Cc1ccc(CN2CCC(c3nnc(CN4CCCCC4)n3C)CC2)o1,-1.53,-7.9
CC(C)Nc1nc(N2CCOCC2)nc2c1CN(Cc1ccoc1)CC2,-5.4,4.99
Cc1csc2ncc(-c3ccnc(N4CCCC[C@@H]4CO)n3)c(=O)n12,-2.34,-17.1
CCc1nc(CN2CCCN(C(=O)C(C)n3ccnc3)CC2)cs1 (stereo not given),-1.76,8.27
Cn1cccc1C(=O)N1CCCN(CCCc2ccccc2)CC1,0.0912,-20.8
CC(C)c1nnc(NC(=O)NCc2ccnc(N(C)C)c2)s1,-3.25,-21.8
O=C(Nc1ncn(CC(=O)N2CCCCCC2)n1)C1CCCO1 (stereo not given),-0.233,29.5
COC(=O)c1ccc2ccn(CC3CCCO3)c(=O)c2c1 (stereo not given),7.1,6.53
